The list is not random: actives were taken first. Their share in the collection is about 4.6%.
TRHR PAM – allosterically enhances the human TRH receptor. P34981. TRHR cells, fluo-8 calcium fluorescence, EC20 TRH enhancement. enhancement, % at 2 µM. 360,000 compounds, 0.66% hits; in the data active = enhancement above about 30%; note: 0% is about no effect
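Enhancer read-out: after compound pinning and an initial kinetic agonist-mode read, an EC20 of TRH (10 nM final) was injected and fluo-8 calcium signal (Ex 480/Em 530) followed at 1 s/cycle for 100 cycles in TRHR-expressing cells.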
TRHR ag – TRH receptor (human) agonism | P34981 | TRHR cells, calcium flux fluo-8, FDSS agonist mode | activation, % at 2 µM | 360,000 compounds, 0.18% hits; note: 0% is about no effect
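TRHR-expressing cells, plated overnight in medium with 10% serum, were loaded with fluo-8 calcium dye at room temperature. After a 10 s baseline, library compound was pin-added and calcium release was recorded kinetically (ex 480/em 530) as agonist response.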
D1 antagonist – human D1 dopamine receptor antagonism. activity change, negative = inhibition, % at 10 µM. 360,000 compounds, 3.2% hits. HEK293 TREx D1 cells, calcium flux, dopamine EC80; stronger effect = lower value. P21728; in the data active = activity change below about -30%; note: % is set by controls: 0 for no effect and ±100 for the full control effect
Target sequence (P21728 whole entry, looked up): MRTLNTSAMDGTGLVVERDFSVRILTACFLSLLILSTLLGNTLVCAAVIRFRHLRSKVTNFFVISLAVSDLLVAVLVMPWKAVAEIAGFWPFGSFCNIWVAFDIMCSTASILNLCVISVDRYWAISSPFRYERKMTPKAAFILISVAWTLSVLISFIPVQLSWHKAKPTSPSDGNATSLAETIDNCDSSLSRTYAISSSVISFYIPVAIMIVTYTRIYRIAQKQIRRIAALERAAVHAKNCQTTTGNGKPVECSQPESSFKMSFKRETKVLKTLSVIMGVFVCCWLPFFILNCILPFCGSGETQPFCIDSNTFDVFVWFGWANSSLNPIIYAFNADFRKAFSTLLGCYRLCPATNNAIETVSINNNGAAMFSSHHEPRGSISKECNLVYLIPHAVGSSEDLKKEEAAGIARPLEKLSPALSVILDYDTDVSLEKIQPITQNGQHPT
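Cells carrying a force-coupled, tetracycline-inducible human D1 receptor report calcium flux. Each well gets a 10 s baseline, compound with 180 s monitoring, then an EC80 dopamine stimulus with a second 180 s kinetic read.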
D1 ag – activates the human D1 dopamine receptor; P21728; HEK293 T-REx D1 cells, calcium flux, agonist mode; activation, % at 2 µM; 360,000 compounds, 1% hits; AID 504660; note: 0% is about no effect
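Inducible HEK293 T-REx D1 cells, force-coupled to calcium signalling, were plated at 4000 cells/well with tetracycline and held overnight at 30 C. After no-wash calcium dye loading, compound-evoked calcium rise over 180 s flagged agonists.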
D1 potentiator – potentiators of human D1 dopamine receptor; AID 504651; potentiation, % at 10 µM; 360,000 compounds, 0.036% hits; HEK293 TREx D1 cells, calcium flux, dopamine EC20 potentiation; P21728; in the data active = potentiation above about 30%; note: 0% is about no effect
Starred values were filed as active, the others as inactive. Cut-off read from the data, not from the text of the source, unless noted: active = activation above about 30%; inactive = the rest.

SMILES	TRHR PAM	TRHR ag	D1 antagonist	D1 ag	D1 potentiator
O=C(Nc1nc(-c2ccc(Cl)cc2)cs1)C1CCCO1 (stereo not drawn)	1	0	-8	-1	-7
Cc1ccc(CN(Cc2ccco2)C(=O)c2ccc(OCC(C)C)cc2)cc1	3	2	6	7	0
COc1cccc(Cn2c(-c3nonc3NC(C)=O)nc3ccccc32)c1	-6	-1	8	-1	-2
COCCCNC(=O)c1c(NC(=O)Cc2coc3cc(C)ccc23)sc2c1CCCC2	3	0	-66*	1	0
CCOc1ccc2c(c1)c(=O)c(S(=O)(=O)c1ccc(C)cc1)cn2Cc1ccccc1Cl	-4	2	-21	7	-2
Cc1cc2c(s1)c1cnn(Cc3cc(Cl)ccc3F)c(=O)c1n2C	-1	-1	-12	0	0
Cc1cc(C)c(O)c(NC(=S)NC(=O)Cc2ccccc2)c1	10	7	-11	33*	2

Compound activity deposited in PubChem by National Center for Advancing Translational Sciences (NCATS).
